# High-throughput results as filed in PubChem.
# An excerpt weighted towards active compounds, which were near 7.8% of everything screened.
# Marburg entry inh: inhibitors of Marburg virus binding or cell entry; Marburg virus pseudotyped entry inhibition, cell reporter; Potency, µM (highest dose often 37.8 µM), most hits filed as inhibitors; 300,000 compounds, 1.8% hits; AID 540276; calls by dose curve; tested in HEK293 cells
# HCV inhibitor: blocks hepatitis C virus; Potency, µM (titrated, usually from 41.8 µM), usual class: inhibitors; 340,000 compounds, 3.4% hits; AID 651820; Huh7.5.1 HCVcc-Cre infection, luciferase reporter, 44 h; active means well fitted inhibition curve with a large enough effect; inconclusive means small, poorly fitted or top-dose-only effect, or another doubt; inactive means no such curve, though single readings can be large or run the other way
#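 Compounds are dispensed onto cells plated 4 h earlier at 1,000 per well, with HCVcc-Cre virus (about 0.5 moi) added next. Following 44 h of culture, luminescent signal is measured for 15 sec after 15 min with substrate at room temperature.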
# Lassa entry inh: inhibitors of Lassa virus binding or cell entry; Lassa virus pseudotype entry inhibition, cell reporter; Potency, µM (highest dose often 37.9 µM), actives largely listed as inhibitors; 300,000 compounds, 1.2% hits; AID 540256; calls by dose curve; tested in HEK293 cells; further: nearly all actives have a fitted effect of over 50% in size
# Vaccinia Venus: inhibitors of vaccinia virus (Venus reporter); Vaccinia virus Venus reporter expression, fluorescence; Potency, µM (titrated, usually from 36.5 µM), actives largely listed as inhibitors; 330,000 compounds, 0.46% hits; calls by dose curve; tested in A549 cells; further: nearly all actives have a fitted effect of over 30% in size
# VACV mCherry inh: vaccinia inhibition (mCherry reporter). 310,000 compounds, 0.63% hits. AID 720579. Potency, µM (series often up to 36.5 µM), actives largely listed as inhibitors. Vaccinia virus mCherry reporter infection, fluorescence; calls by dose curve; tested in A549 cells; further: nearly all actives have a fitted effect of over 35% in size
# HCMV antiviral: blocks human cytomegalovirus replication | activity change, negative = inhibition, % at 57.5 µM | 410,000 compounds, 4.5% hits | HFF cells, HCMV-luciferase reporter, 72 h; active compounds read low; in the data active means activity change below about -60%; inconclusive means no clear call, values can overlap the other calls; inactive means above about -39%
#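 HFF cells seeded 16 h at 37C, treated with compounds, infected with luciferase-reporter HCMV at MOI 1 PFU/cell; luciferase read at 72 h post infection, normalized to buffer-only and Salinomycin controls.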
# Numbers stand for hits; – = inactive; ? = inconclusive; · = not tested or not shown; [ ] = remark or other dose.
SMILES,Marburg entry inh,HCV inhibitor,Lassa entry inh,Vaccinia Venus,VACV mCherry inh,HCMV antiviral
FC(F)(F)c1ccc(CN2C[C@@H]3C(c4ccc(C(F)(F)F)cc4)C4(c5cccnc5)CC3(C4)[C@H]2c2ccccc2)cc1 (some centres not stated),·,–,·,–,–,-73
CC(C)Cc1nc(SCC(=O)N2CCOCC2)c2c(=O)n(C)c(=O)n(C)c2n1,·,–,·,·,·,–
O=C(/C=C/c1ccccc1)c1ccc(O)cc1O,·,·,·,–,–,·
O=C(Oc1ccccc1F)c1nc(SCc2ccccc2F)ncc1Cl,–,·,–,–,–,–
COC(=O)c1cccc(C23CC4(C2)[C@H](CN(Cc2ccc(C(F)(F)F)cc2)[C@@H]4c2ccccc2)C3c2ccc(C(F)(F)F)cc2)c1 (some centres not stated),·,–[8.37 µM],·,–,–,-94
CCNC(=O)c1cnc2sc(N3CCC(C)CC3)nn2c1=O,·,·,–,–,–,–
CC1=C(C(=O)OCc2ccc3c(c2)OCO3)C(c2cccc([N+](=O)[O-])c2)NC(=O)N1 (configuration not stated),·,11µM,·,–,?,-81
C[C@H](CO)N1C[C@H](C)[C@@H](CN(C)Cc2ccccc2)Oc2c(NC(=O)Cc3ccccc3)cccc2C1=O,·,?,·,?,–,–
COc1ccc(OC)c(Nc2cc(C)c3ccccc3n2)c1,·,–,·,·,·,–
CCN(CC)c1cc(C)c(/C=C/c2ccnc3ccccc23)cc1C,·,·,·,–,–,·
CC(=O)Nc1cccc(-c2ccnc3c2CC(C)(C(=O)NCCc2ccccc2)O3)c1 (configuration not stated),·,·,·,–,–,-88
CCn1c(=O)n(CC)c2cc(N3CCCCC3)c(NC(=O)Nc3ccccc3C(F)(F)F)cc21,·,·,?,–,–,–
C=CCOc1c(Cl)cc(CNCCCN2CCOCC2)cc1OC,10µM,?,–,–,–,–
Cc1cc2c3c(c1)C1(C(=O)N3C(C)(C)CC2C)C(C#N)=C(N)Oc2cc(O)ccc21 (configuration not stated),–,?,–,·,·,–
CCOC(=O)c1c(C)n(-c2ccccc2)c2ccc(O)cc12,–,10µM,–,–,–,?
CCOC(=O)C1C(C(=O)OC)=C(c2ccc(OC)cc2)c2ccccc2N1S(=O)(=O)C(F)(F)F (configuration not stated),·,11.2µM,·,–,–,–
OC(CNCCc1ccc(C(F)(F)F)cc1)COc1ccc2ccccc2c1 (configuration not stated),?,?,16.4µM,?,–,–
OC(c1cccnc1)c1ccc2c(c1)CN(Cc1cn(-c3ccccc3)nc1-c1ccccc1)CCO2 (configuration not stated),·,·,·,–,–,·
CC(=O)NC(Cc1ccc(N(CCCl)CCCl)cc1)C(=O)O (configuration not stated),?,–,–,–,–,–
Cc1ccc(NC(=O)c2cc(-c3ccc(C)o3)nc3ccccc23)cc1,–,–,–,–,–,–
COc1ccc(Cl)cc1N1C(=O)/C(=C/c2sccc2C)N=C1SCC(=O)NC1CC1,10µM,?,?,–,–,–
CN1CCN(S(=O)(=O)c2ccc(SCCOc3ccc(Cl)cc3)nc2)CC1,?,?,–,–,?,–
O=C(NCCc1ccccc1)C1CCN(c2nc3ccccc3o2)CC1,–,–,–,·,·,–
CCN(CC)CCCCN1c2ccccc2Sc2ccccc21,11µM,?,?,?,–,–
COc1ccccc1N(C)S(=O)(=O)c1ccc(C(=O)OCC(=O)NCCC2=CCCCC2)cc1,?,–,–,–,–,-62
SMILES,Marburg entry inh,HCV inhibitor,Lassa entry inh,Vaccinia Venus,VACV mCherry inh,HCMV antiviral
CCOc1ccc(NC(=S)N(CCc2c(C)[nH]c3ccc(C)cc23)Cc2ccco2)cc1,?,11µM,?,–,–,?
CCOC(=O)[C@]12Cc3cc(C)ccc3[C@H]1N(C)C(=O)c1cc(OC)ccc12,·,·,·,?,?,-109
COc1ccccc1-c1ccnc(-n2ncc(C(=O)NC(C)(C)CO)c2C2CC2)n1,·,·,·,–,–,·
COc1ccc(OC)c(/C=C/c2ccc3ccccc3[n+]2C)c1,·,·,·,–,–,·
COc1ccc(Cl)cc1C(Nc1cccnc1)c1ccc2cccnc2c1O (configuration not stated),11µM,8.9µM,?,?,3.5µM,–
O=C(CN1c2ccccc2Sc2ccccc21)NNC(=S)Nc1ccc(Cl)cc1,–,35µM,–,–,–,–
COc1ccc(/C=N\NC(=O)c2ccc(-c3ccccc3)cc2)c(OC)c1OC,–,?,?,–,–,–
Cc1ccc(NC(=O)c2cnn(-c3ccccc3)c2C)cc1,·,?,·,·,·,–
COc1ccc(NS(=O)(=O)c2cccc(NC(=O)CCC(=O)c3ccc(Cl)cc3)c2)cc1,?,8.91µM,?,–,–,-83.3
CC(=O)NC1=NC(=O)/C(=C/c2cn(C(C)=O)nc2-c2ccccc2)S1,·,–,·,·,·,?
CCN1CCN(c2ccc(NC(=O)COc3ccc(Cl)cc3C)cc2)CC1,·,10µM,·,·,·,?
CC(NCc1cc(Br)ccc1OCC(=O)NCc1ccccc1)c1ccccc1 (configuration not stated),·,?,·,·,·,-76
COc1cc(C2c3cc4c(cc3C(OC(C)=O)[C@H]3COC(=O)C23)OCO4)cc(OC)c1OC (some centres not stated),·,·,·,–,–,·
CCOc1ccc(NC(=O)c2ccc3c(c2)N(Cc2ccc(F)cc2)C(=O)CS3=O)cc1 (configuration not stated),–,–,·,–,–,–
O=C(NCCCN1CCCC1)c1cc(Sc2ccc(F)cc2)nc2ccccc12,?,–,·,–,–,–
CNc1ccc2ncc(-c3ccc(OC)c(OC)c3)n2n1,·,·,·,?,–,-83.4
COc1ccccc1N1CCN(C(=O)Cn2ncc3c(=O)oc4ccccc4c32)CC1,–,·,–,–,–,–
Oc1ccc(Nc2nc(-c3ccccc3)nc3ccccc23)cc1,?,10µM,?,?,?,·
CC1CCC(NC(=O)C2CCN(c3nc4ccccc4s3)CC2)CC1 (configuration not stated),–,10µM,?,–,–,–
N#C/C(=C\C=C\c1ccccc1[N+](=O)[O-])c1nc(-c2ccc3c(c2)OCO3)cs1,–,11µM,–,–,–,–
CCOC(=O)c1sc(NC(=O)CSc2ncccn2)nc1C,?,16µM,?,–,–,–
CCN(c1ccccc1)S(=O)(=O)c1ccc(C(=O)Nc2nnc(-c3ccco3)o2)cc1,·,?,·,·,·,-77
Cc1cc(=O)[nH]c2nnc(SCC(=O)Nc3ccc(OC(F)(F)F)cc3)n12,·,·,–,–,–,–
O=C(NCCCN1CCOCC1)c1cc(-c2ccccc2)nc2ccccc12,–,–,–,–,–,–
O=C(CCl)Nc1cc(-c2ccccc2)nn1-c1ccccc1,5.2µM,14µM,?,·,·,-87
SMILES,Marburg entry inh,HCV inhibitor,Lassa entry inh,Vaccinia Venus,VACV mCherry inh,HCMV antiviral
O=C(NC(=S)Nc1ccc(Br)c(Cl)c1)C1CC1,·,10µM,·,·,·,–
CC1=C[C@@H](C)OC2(C1)C(=O)N(CC1CC1)c1cccc(Br)c12 (some centres not stated),–,·,·,·,·,·
CCN(C(=O)C(C)N1C(=O)/C(=C/c2ccco2)SC1=S)C1CCS(=O)(=O)C1 (configuration not stated),·,14.1µM,·,·,·,?
Cc1ccc(Cl)cc1NC(=O)N1CCC2(CC1)Oc1ccccc1C(=O)N2Cc1ccccc1F,–,·,·,–,–,–
COc1ccc(C2=C(C)C(=NCCCN3CCN(c4cc(C)ccc4C)CC3)NS2(=O)=O)cc1,–,·,–,?,?,-91.0
CCOC(=O)c1c(C)n(C)c2cc(Br)c(C)cc12,–,8.9µM,–,–,?,–
